Test results reported in PMC4336329 (PLoS ONE, 2015).
Hit rate of the full screen: of about 310,000 compounds, about 14,000 (4.5%) showed an effect of 50% or more. Effects have a minus sign here. The full list was thinned out, with strong results kept by preference.

target: human ether-à-go-go-related gene (hERG) potassium channel (human, UniProt Q12809); test: primary screen, population patch clamp on CHO cells stably expressing hERG; higher = less effect of the substance
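Also: peak tail current of the secondary pulse compared with the same well before compound.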

human ether-à-go-go-related gene (hERG) potassium channel, sequence (Q12809 whole entry, looked up): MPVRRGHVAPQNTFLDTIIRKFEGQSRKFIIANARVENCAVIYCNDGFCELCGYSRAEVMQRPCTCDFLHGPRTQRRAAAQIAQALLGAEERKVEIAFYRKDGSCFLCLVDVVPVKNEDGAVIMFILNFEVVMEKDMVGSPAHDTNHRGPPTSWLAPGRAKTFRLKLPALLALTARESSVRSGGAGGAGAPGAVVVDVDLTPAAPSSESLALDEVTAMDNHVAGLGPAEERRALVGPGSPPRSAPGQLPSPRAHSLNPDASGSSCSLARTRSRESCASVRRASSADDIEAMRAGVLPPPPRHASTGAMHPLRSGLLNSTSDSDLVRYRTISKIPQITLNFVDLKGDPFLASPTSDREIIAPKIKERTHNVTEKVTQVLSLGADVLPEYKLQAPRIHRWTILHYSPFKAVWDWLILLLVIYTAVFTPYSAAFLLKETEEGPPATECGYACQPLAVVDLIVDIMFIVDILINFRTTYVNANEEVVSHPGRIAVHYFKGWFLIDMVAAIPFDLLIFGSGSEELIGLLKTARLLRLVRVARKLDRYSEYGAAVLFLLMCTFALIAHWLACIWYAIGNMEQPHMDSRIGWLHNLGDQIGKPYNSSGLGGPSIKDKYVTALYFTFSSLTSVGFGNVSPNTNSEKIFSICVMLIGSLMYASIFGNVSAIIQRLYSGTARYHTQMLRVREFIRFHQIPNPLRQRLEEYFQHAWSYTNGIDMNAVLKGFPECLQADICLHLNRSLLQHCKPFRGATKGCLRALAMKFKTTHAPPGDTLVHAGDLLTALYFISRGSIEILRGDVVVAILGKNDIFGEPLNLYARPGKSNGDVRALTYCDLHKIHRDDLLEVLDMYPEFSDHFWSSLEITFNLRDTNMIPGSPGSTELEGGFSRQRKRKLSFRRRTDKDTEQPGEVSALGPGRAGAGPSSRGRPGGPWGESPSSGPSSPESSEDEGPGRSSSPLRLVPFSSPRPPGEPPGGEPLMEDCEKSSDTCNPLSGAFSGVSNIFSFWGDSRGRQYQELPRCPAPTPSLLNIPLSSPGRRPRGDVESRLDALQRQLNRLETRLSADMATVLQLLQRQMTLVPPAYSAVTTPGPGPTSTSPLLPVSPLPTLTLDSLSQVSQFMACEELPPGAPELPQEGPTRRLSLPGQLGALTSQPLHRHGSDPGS

Row | SMILES | hERG current change (%, negative = inhibition) at 10uM [%]
1 | Cl.Nc1nc(N2CCN(c3ccccn3)CC2)nc2ccccc12 | -68.4
2 | CN(C)S(=O)(=O)Oc1ccccc1C(=O)Nc1ccc(F)cc1F | 2.34
3 | COc1ccc(C(=O)NC(=S)SCC(=O)O)cc1 | 21.8
4 | COc1ccc(CN2CCC(C(=O)NCCc3ccc(OC)c(OC)c3)CC2)c(OC)c1 | -29.9
5 | Cc1ccc(C)c(NC(=S)N2CCCCCC2)c1 | 0.578
6 | CC(=O)N1CCN(S(=O)(=O)c2cccc(C(=O)N(Cc3ccccc3)c3cccc(C)c3)c2)CC1 | -27.4
7 | COCCn1nnnc1CN1CCC(C)CC1 | -2.19
8 | COc1ccc(C(=O)N/C(=C/c2ccc(Cl)cc2)C(=O)Nc2ccc(C(=O)O)cc2)cc1 | 11.4
9 | COc1ccc(OC)c(-c2csc(NC(=O)C3c4ccccc4Oc4ccccc43)n2)c1 | -5.7
10 | O=C(O)C(=O)O.O=C(c1cccs1)N1CCN(Cc2ccncc2)CC1 | -5.94
11 | O=c1oc2ccccc2c(O)c1C=Nc1cccnc1 | 12.2
12 | COc1ccc(CN2CCN(C(C)C(=O)N(C)Cc3cccc(F)c3)CC2)cc1OC.O=C(O)C(=O)O (stereo not shown) | -61
13 | O=C1c2ccccc2C(=O)N1CCCc1cn(C[C@H]2CC[C@@H]([C@@H]3CC[C@H](Cn4cc(CCCN5C(=O)c6ccccc6C5=O)nn4)O3)O2)nn1 | -23.8
14 | OC1CCCN(Cc2ccc3ccc4cccc5ccc2c3c45)C1 (stereo not shown) | -4.79
15 | CCCOc1ccc(C(C)=O)cc1CC(C(N)=O)C(N)=O | 14.9
16 | Cc1cccc2[nH]c3c(N4CCN(C(=O)c5ccco5)CC4)ncnc3c12 | -27
17 | COc1ccccc1N1CCN(Cc2ccco2)CC1.O=C(O)C(=O)O | -26.4
18 | COc1ccc(C2c3ccc(O)cc3Oc3ncn(Cc4ccco4)c(=N)c32)cc1OC (stereo not shown) | -74.4
19 | COC(=O)C1=C(C)N(CC2CC2)C(=NCc2cc(OC)c(OC)c(OC)c2)N[C@H]1c1ccccc1 | -17.5
20 | O=C(NC1CN2CCC1CC2)c1ccc(-c2ccc([N+](=O)[O-])cc2)o1 (stereo not shown) | -64
21 | OCC1(CCOc2ccccc2)CCN(CC2=Cc3cc(Cl)ccc3OC2)CC1 | -21.9
22 | C/C=C/c1ccc(OCCCCNCc2ccco2)c(OC)c1.O=C(O)C(=O)O | -72.9

Row | SMILES | hERG current change (%, negative = inhibition) at 10uM [%]
23 | Cc1cccc(CS(=O)(=O)c2ncc(CO)n2C)c1 | 16
24 | NC(=O)c1ccsc1NC(=O)COC(=O)C1=NNC(=O)CC1 | 8.28
25 | O=C(CN(C1CCCCC1)S(=O)(=O)c1ccccc1)NCc1cccnc1 | -30
26 | O=C(CC1C(=O)NCCN1Cc1ccc(-c2ccccc2)cc1)NCCOc1cccnc1 (stereo not shown) | -25.9
27 | O=C(NCCOc1ccccc1)c1cc2ccccc2o1 | -2.6
28 | COc1ccc2cc(C(C)C(=O)N3CCC(C(N)=O)CC3)ccc2c1 (stereo not shown) | 17.1
29 | COc1ccc(C)cc1S(=O)(=O)N(CC(=O)O)c1ccc(C)cc1 | 5.39
30 | Cc1cc(Cl)c(OCCCCNC(C)(C)C)c(Br)c1.O=C(O)C(=O)O | -40.7
31 | O=C(C1CCN(S(=O)(=O)c2ccccc2)CC1)N1CCC1 | 12.3
32 | O=C(c1ccc2c3c(cccc13)CC2)C1CCCN(Cc2cccnc2)C1 (stereo not shown) | -63.4
33 | O=C(Nc1ccc2c(c1)OCO2)c1ccc(CN2CCOCC2)cc1 | 10.1
34 | Cc1cc(C)nc(SCc2cc(=O)c(OC(=O)c3cccc([N+](=O)[O-])c3)co2)n1 | -32.5
35 | Cc1sc2nc(CN3CCCCC3)nc(Cl)c2c1C | -24.5
36 | COC(=O)c1ccc(NC(=O)CSc2nnc(C3CC3)n2C)cc1 | -4.59
37 | COc1ccc(C)c2sc(N(CCCN(C)C)C(=O)c3ccc(S(=O)(=O)N(C)C)cc3)nc12.Cl | -61.5
38 | CCN(CC(=O)Nc1c(F)cccc1F)C(=O)c1ccc2ccccc2n1 | -19.6
39 | c1cncc(CNc2ncnc3sc4c(c23)CCCC4)c1 | -78
40 | O=C(CSc1ccccn1)N1CCN(c2ccccc2)CC1 | 7.55
41 | Cc1ccnn1CC(=O)N/N=C/c1ccc([N+](=O)[O-])s1 | -3.9
42 | O=C(NCc1ccccc1Cl)c1ccc2c(c1)SC1=NS(=O)(=O)CCN12 | -7.44
43 | O=C(CCCC(=O)OCC(F)(F)C(F)F)Nc1ccccc1F | 14.8
44 | N#Cc1c(N2CCN(C(=O)c3ccco3)CC2)nc(-c2ccccc2)c2c1CCCC2 | -5.84

Row | SMILES | hERG current change (%, negative = inhibition) at 10uM [%]
45 | OCC1(Cc2ccccc2)CCCN(C2CCCC2)C1 (stereo not shown) | -8.01
46 | CC1=NN(C(N)=S)C(=O)C1N=Nc1cccc(Cl)c1 (stereo not shown) | 17.2
47 | CN1CCN(C(=O)C23CCC(C)(c4nc5ccccc5nc42)C3(C)C)CC1 (stereo not shown) | -53.3
48 | COc1ccc2c(C)nc(Nc3nc(C)cc(C)n3)nc2c1 | 5.64
49 | COc1ccc(NC(=O)NNC(=O)COc2ccc3cc(Br)ccc3c2)c(OC)c1 | 19.2
50 | CCOC(=O)c1cc(-c2ccc(N3CCOCC3)cc2)nn1-c1ccccc1 | -48.9
51 | COc1cccc(C(=O)C2CCCN(Cc3cccc(-n4cccn4)c3)C2)c1 (stereo not shown) | -64.5
52 | COCCn1c(SCC#N)nnc1-c1ccc2c(c1)OCO2 | -24.2
53 | COc1ccc(CN(C)C(=O)c2cccc(C(=O)N(C)Cc3ccc(OC)cc3)c2)cc1 | -65.6
54 | Cc1ccc(C2(C)NC(=O)N(CC(=O)NCc3ccccc3Cl)C2=O)cc1 (stereo not shown) | 9.54
55 | CC(CCc1ccccc1)NCc1ccncc1 (stereo not shown) | -8.72
56 | COc1ccc(CN2CCN(C(=O)CC(C)C)CC2)cc1Br | -4.54
57 | O=C(C1CCCCC1)N1CCc2[nH]c3ccc(F)cc3c2C1 | -3.94
58 | Cc1cccc(CN2C(=O)/C(=C\c3ccc(C(=O)NCCCN4CCN(C)CC4)cc3)Oc3ccccc32)c1 | -4.13
59 | COc1ccc(Cl)cc1NC(=O)C1CCN(S(C)(=O)=O)CC1 | 3.72
60 | Cc1cccc(-n2cnc3cc(C(=O)N4CCc5ccccc54)ccc32)c1 | -61.5
61 | O=C(NC1CCN(Cc2ccccc2)CC1)c1ccc(Cl)cc1Cl | -75
62 | c1ccc(-n2c(SCc3nc(-c4cccs4)no3)nnc2-c2ccco2)cc1 | -42.6
63 | CNCCc1c[nH]c2ccccc12 | 6.05
64 | CC(=O)c1ccc(OCC(=O)OC(C)C(=O)NC2CCCCC2C)cc1 (stereo not shown) | 26.9
65 | COc1ccc(NS(=O)(=O)c2cc(NC(=O)CC(=O)c3ccc([N+](=O)[O-])cc3)ccc2C)cc1 | 5.94
66 | COc1ccccc1NC(=O)CCN1C(=O)C2CC=C(Cl)CC2C1=O (stereo not shown) | -2.46

Row | SMILES | hERG current change (%, negative = inhibition) at 10uM [%]
67 | O=C(Nc1nnc(C2CC2)s1)C1=NN(C2CCS(=O)(=O)C2)C(=O)CC1 (stereo not shown) | 0.219
68 | CCOC(=O)CCSCC(=O)Nc1cc(C)on1 | -3.91
69 | COCCCNC(=O)c1cc(Sc2nnc(C)s2)nc2ccccc12 | 2.3
70 | CC(=O)Nc1ccc(Nc2cc(C)nc3ccccc23)cc1 | -7.21
71 | COc1ccc(-c2cc(C(=O)N3CCN(c4ccccc4)CC3)c3ccccc3n2)cc1 | 5.37
72 | CC(CCc1ccc(O)cc1)NCCC(c1ccccc1)c1ccccc1 (stereo not shown) | -76.1
73 | COc1ccc(-c2cc(C(F)(F)F)c3c(N)c(C(=O)NCCSC)sc3n2)cc1 | -10.7
74 | CN1CCN(c2nc3ccccc3nc2C(C#N)C(=O)OC2CCCCC2)CC1 (stereo not shown) | -79.5
75 | COC(=O)c1c(NC(=O)CCS(=O)(=O)c2ccccc2)sc2c1CCN(C)C2.Cl | -48
76 | COC(=O)N/N=C/c1cn(CCOc2ccc(OC)cc2)c2ccccc12 | 16.8
77 | CCCOc1ccccc1N/C(=N/c1nc(C)cc(C)n1)NC(=O)Nc1ccc(Cl)cc1 | -1.32
78 | O=C(CCOc1ccccc1)Nc1ccnn1C1CCN(Cc2ccc(CO)o2)CC1 | 6.52
79 | O=C(CN1CCN(C(=O)c2ccccc2)CC1)Nc1ccc(Br)cn1 | -74.4
80 | CCCC(C)NC(=O)/C=C/c1cccc([N+](=O)[O-])c1 (stereo not shown) | -7.16
81 | O=C(NC1CCCCC1)c1ccc(S(=O)(=O)NCc2cccnc2)cc1 | 5.88
82 | O=C(NCCCCCCNC(=O)OCCO)OCCO | 28.4
83 | CCOC(=O)C1=C(C)NC(=O)NC1c1ccc(N(CC)CC)cc1 (stereo not shown) | -6.39
84 | CC(=O)c1cccc(NC(=O)c2ccc(NC(=O)CC3SC(N4CCCCC4)=NC3=O)cc2)c1 (stereo not shown) | 10.3
85 | O=C(Oc1coc(CSc2ncccn2)cc1=O)c1cccc([N+](=O)[O-])c1 | -81.3
